According to PubChem BioAssay AID1159580 (chemical genetic matrix, 2015):
In all, about 5,500 compounds went through this assay and about 2,000 (36%) were called active. Another 18% or so got no clear call; they are omitted. No stated cut-off is given here; in the data, active means normalized growth mostly below about 0.91 (no sharp cut-off); inconclusive means no clear call, values can overlap the other calls; inactive means mostly above about 0.92. The list shows a part of the results.

Experiment: chemical genetic growth profiling, strain panel (AID 1159580);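 further: tested at 20 µM; growth read once vehicle control cultures reached saturation at 30 °C; 1 = growth at the plate median or of vehicle wells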
Conditions: growth OD

Measured: normalized growth

COc1ccc(C2Sc3ccccc3N(CCN(C)C)C(=O)C2OC(C)=O)cc1 (stereo not given)
inactive: S. cerevisiae deletion strains, locus YKL009W, strain mrt4, stronger effect = lower value 1.04 | S. cerevisiae deletion strains, locus YKL068W, stronger effect = lower value 1.02 | S. cerevisiae deletion strains, locus YKL085W, strain MDH1 (second series), stronger effect = lower value 1.03 | S. cerevisiae deletion strains, locus YKL085W, strain MDH1, stronger effect = lower value 1.03 | S. cerevisiae deletion strains, locus YKL160W, strain elf1, stronger effect = lower value 0.972 | S. cerevisiae deletion strains, locus YKL190W, strain CNB1, stronger effect = lower value 0.994 | S. cerevisiae deletion strains, locus YKR001C, strain vps1, stronger effect = lower value 1.04 | S. cerevisiae deletion strains, locus YKR026C, strain gcn3, stronger effect = lower value 0.931 | S. cerevisiae deletion strains, locus YKR091W, strain srl3, stronger effect = lower value 0.983 | S. cerevisiae deletion strains, locus YLL001W, strain dnm1, stronger effect = lower value 0.944 | S. cerevisiae deletion strains, locus YLL026W, stronger effect = lower value 0.983 | S. cerevisiae deletion strains, locus YLL041C, strain sdh2, stronger effect = lower value 0.956 | S. cerevisiae deletion strains, locus YLR027C, strain aat2, stronger effect = lower value 0.974 | S. cerevisiae deletion strains, locus YLR039C, strain RIC1, stronger effect = lower value 1.04 | S. cerevisiae deletion strains, locus YLR058C, strain SHM2, stronger effect = lower value 1.01 | S. cerevisiae deletion strains, locus YLR102C, strain apc9, stronger effect = lower value 1.04 | S. cerevisiae deletion strains, locus YLR113W, strain HOG1, stronger effect = lower value 1.01 | S. cerevisiae deletion strains, locus YLR221C, strain rsa3, stronger effect = lower value 0.989 | S. cerevisiae deletion strains, locus YLR258W, strain gsy2, stronger effect = lower value 0.974 | S. cerevisiae deletion strains, locus YLR262C, strain YPT6 (second series), stronger effect = lower value 0.977 | S. cerevisiae deletion strains, locus YLR262C, strain YPT6, stronger effect = lower value 1.04 | S. cerevisiae deletion strains, locus YLR268W, strain sec22, stronger effect = lower value 1.03 | S. cerevisiae deletion strains, locus YLR320W, strain mms22, stronger effect = lower value 1.02 | S. cerevisiae deletion strains, locus YLR330W, strain CHS5, stronger effect = lower value 1.01 | S. cerevisiae deletion strains, locus YLR342W, strain FKS1 (second series), stronger effect = lower value 1.02 | S. cerevisiae deletion strains, locus YLR342W, strain FKS1, stronger effect = lower value 0.979 | S. cerevisiae deletion strains, locus YLR357W, strain rsc2, stronger effect = lower value 0.922 | S. cerevisiae deletion strains, locus YLR370C, strain arc18, stronger effect = lower value 0.973 | S. cerevisiae deletion strains, locus YLR371W, strain rom2, stronger effect = lower value 1.03 | S. cerevisiae deletion strains, locus YLR384C, strain iki3, stronger effect = lower value 0.941 | S. cerevisiae deletion strains, locus YLR418C, strain cdc73, stronger effect = lower value 1.06 | S. cerevisiae deletion strains, locus YML016C, strain PPZ1, stronger effect = lower value 1.01 | S. cerevisiae deletion strains, locus YML032C, strain rad52, stronger effect = lower value 1.06 | S. cerevisiae deletion strains, locus YML120C, strain ndi1, stronger effect = lower value 0.982 | S. cerevisiae deletion strains, locus YML124C, strain tub3, stronger effect = lower value 1.03 | S. cerevisiae deletion strains, locus YMR058W, strain fet3, stronger effect = lower value 0.986 | S. cerevisiae deletion strains, locus YMR078C, strain ctf18, stronger effect = lower value 1.04 | S. cerevisiae deletion strains, locus YMR125W, strain sto1, stronger effect = lower value 0.896 | S. cerevisiae deletion strains, locus YMR129W, stronger effect = lower value 0.975 | S. cerevisiae deletion strains, locus YMR205C, strain PFK2, stronger effect = lower value 0.98 | S. cerevisiae deletion strains, locus YMR223W, strain ubp8, stronger effect = lower value 1.04 | S. cerevisiae deletion strains, locus YMR231W, strain pep5, stronger effect = lower value 0.965 | S. cerevisiae deletion strains, locus YMR263W, strain SAP30, stronger effect = lower value 1 | S. cerevisiae deletion strains, locus YMR307W, strain GAS1, stronger effect = lower value 1.07 | S. cerevisiae deletion strains, locus YNL067W, strain RPL9B, stronger effect = lower value 1.02 | S. cerevisiae deletion strains, locus YNL071W, strain lat1, stronger effect = lower value 0.998 | S. cerevisiae deletion strains, locus YNL128W, strain TEP1, stronger effect = lower value 1.02 | S. cerevisiae deletion strains, locus YNL153C, strain GIM3, stronger effect = lower value 1.01 | S. cerevisiae deletion strains, locus YNL183C, strain NPR1, stronger effect = lower value 0.953 | S. cerevisiae deletion strains, locus YNL209W, strain ssb2, stronger effect = lower value 0.973 | S. cerevisiae deletion strains, locus YNL233W, strain BNI4, stronger effect = lower value 1.01 | S. cerevisiae deletion strains, locus YNL250W, strain rad50, stronger effect = lower value 1.07 | S. cerevisiae deletion strains, locus YNL271C, strain bni1, stronger effect = lower value 1.04 | S. cerevisiae deletion strains, locus YNL298W, strain CLA4, stronger effect = lower value 1.06 | S. cerevisiae deletion strains, locus YNL307C, strain MCK1, stronger effect = lower value 1.05 | S. cerevisiae deletion strains, locus YNL322C, strain KRE1 (second series), stronger effect = lower value 0.974 | S. cerevisiae deletion strains, locus YNL322C, strain KRE1, stronger effect = lower value 1.01 | S. cerevisiae deletion strains, locus YNR049C, strain mso1, stronger effect = lower value 0.977 | S. cerevisiae deletion strains, locus YNR052C, strain pop2, stronger effect = lower value 1.05 | S. cerevisiae deletion strains, locus YOL006C, strain TOP1, stronger effect = lower value 1.07 | S. cerevisiae deletion strains, locus YOL012C, strain htz1 1.17 | S. cerevisiae deletion strains, locus YOL147C, strain pex11, stronger effect = lower value 1.04 | S. cerevisiae deletion strains, locus YOR001W, strain rrp6, stronger effect = lower value 0.945 | S. cerevisiae deletion strains, locus YOR061W, strain CKA2, stronger effect = lower value 1.01 | S. cerevisiae deletion strains, locus YOR069W, strain VPS5, stronger effect = lower value 1.01 | S. cerevisiae deletion strains, locus YOR070C, strain gyp1, stronger effect = lower value 0.989 | S. cerevisiae deletion strains, locus YOR080W, strain dia2, stronger effect = lower value 0.973 | S. cerevisiae deletion strains, locus YOR083W, strain WHI5, stronger effect = lower value 0.976 | S. cerevisiae deletion strains, locus YOR106W, strain vam3, stronger effect = lower value 0.903 | S. cerevisiae deletion strains, locus YOR136W, strain idh2, stronger effect = lower value 1.04 | S. cerevisiae deletion strains, locus YOR144C, strain elg1, stronger effect = lower value 1.04 | S. cerevisiae deletion strains, locus YOR184W, strain ser1, stronger effect = lower value 1.07 | S. cerevisiae deletion strains, locus YOR231W, strain MKK1, stronger effect = lower value 1.01 | S. cerevisiae deletion strains, locus YOR265W, strain rbl2, stronger effect = lower value 0.974 | S. cerevisiae deletion strains, locus YOR270C, strain vph1, stronger effect = lower value 0.902 | S. cerevisiae deletion strains, locus YOR290C, strain snf2, stronger effect = lower value 0.998 | S. cerevisiae deletion strains, locus YOR316C, strain cot1, stronger effect = lower value 1.03 | S. cerevisiae deletion strains, locus YPL051W, strain arl3, stronger effect = lower value 0.977 | S. cerevisiae deletion strains, locus YPL055C, strain LGE1, stronger effect = lower value 1.04 | S. cerevisiae deletion strains, locus YPL078C, strain atp4, stronger effect = lower value 0.943 | S. cerevisiae deletion strains, locus YPL106C, strain sse1, stronger effect = lower value 0.976 | S. cerevisiae deletion strains, locus YPL240C, strain hsp82, stronger effect = lower value 0.972 | S. cerevisiae deletion strains, locus YPL241C, strain CIN2, stronger effect = lower value 1.01 | S. cerevisiae deletion strains, locus YPL256C, strain CLN2, stronger effect = lower value 0.991 | S. cerevisiae deletion strains, locus YPR119W, strain clb2, stronger effect = lower value 1.03 | S. cerevisiae deletion strains, locus YPR141C, strain kar3, stronger effect = lower value 1.06 | S. cerevisiae deletion strains, locus YPR163C, strain tif3, stronger effect = lower value 1.05 | S. cerevisiae deletion strains, locus YPR167C, strain met16, stronger effect = lower value 1.04 | S. cerevisiae deletion strains, strain wtn01, stronger effect = lower value 1.03 | S. cerevisiae strains, strain wild type, stronger effect = lower value 1.01
